SW480 rereplic = induces DNA re-replication in SW480 colon adenocarcinoma cells | SW480 DNA re-replication, Hoechst DNA content imaging, 48 h | Potency, µM (top dose mostly 46.1 µM), for the others: at the top dose re-replication activation, usual class: activators | 1.8% of 340,000 active | AID 624297; also: % of control where 0% means no effect; nearly all actives have a fitted effect of over 55% in size
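Quantitative HTS format with DMSO vehicle controls; 48 hr drug incubation at 37 C, then 40 min Hoechst staining and scanning imager measurement at 405 nm excitation.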
MCF10A rereplic = DNA re-replication induction in MCF 10a cells | MCF 10A DNA re-replication, Hoechst nuclear intensity, 48 h | Potency, µM (series often up to 46.1 µM), for inactives: at the top dose activity, positive = re-replication, most hits filed as activators | 2.9% of 350,000 active; also: % of control where 0% means no effect; nearly all actives have a fitted effect of over 50% in size
KB-3-1 cytotox = kills parental KB-3-1 adenocarcinoma cells. KB-3-1 viability, CellTiter-Glo ATP luminescence, 72 h. Potency, µM (top dose mostly 46.1 µM), most hits filed as cytotoxic. 1.4% of 400,000 active. AID 1347075; also: % is scaled to controls: 0 for no effect and ±100 for the full control effect; nearly all actives have a fitted effect of over 60% in size
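Cytotoxicity in the drug-sensitive parental line KB-3-1 was scored as loss of CellTiter-Glo luminescence following 72 h incubation with compound. Values come from curve fitting of normalized concentration-response data.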
RORg inh = inhibitors of mouse ROR gamma transcriptional activity; P51450; Drosophila S2 Gal4-RORgamma UAS-luciferase reporter, 20 h; Potency, µM (top dose mostly 53.6 µM), without a hit: at the top dose activity change, negative = inhibition, usual class: inhibitors; 5.4% of 310,000 active; also: % is scaled to controls: 0 for no effect and ±100 for the full control effect; nearly all actives have a fitted effect of over 60% in size
Target sequence (P51450 whole entry, looked up, the tested form may be a part): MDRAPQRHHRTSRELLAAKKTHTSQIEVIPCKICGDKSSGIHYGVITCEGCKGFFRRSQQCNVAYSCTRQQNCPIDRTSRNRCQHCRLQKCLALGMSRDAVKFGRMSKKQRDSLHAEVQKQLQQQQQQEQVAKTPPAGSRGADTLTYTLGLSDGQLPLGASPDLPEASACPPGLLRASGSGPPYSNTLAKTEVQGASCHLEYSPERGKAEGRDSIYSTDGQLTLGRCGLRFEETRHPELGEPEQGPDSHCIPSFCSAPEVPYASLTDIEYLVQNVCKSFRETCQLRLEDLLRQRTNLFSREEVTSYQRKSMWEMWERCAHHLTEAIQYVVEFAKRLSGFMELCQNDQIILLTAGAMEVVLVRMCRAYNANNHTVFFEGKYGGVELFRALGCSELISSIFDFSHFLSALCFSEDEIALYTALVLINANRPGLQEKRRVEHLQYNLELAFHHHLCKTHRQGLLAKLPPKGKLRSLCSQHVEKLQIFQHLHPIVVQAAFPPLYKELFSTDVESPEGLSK
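Luminescence from a UAS-regulated Photinus luciferase reporter in stably transfected Drosophila Schneider cells is measured; decreased signal marks ROR gamma inhibition. Fusion expression is induced by 700 uM copper sulfate for 20 hr.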
VP16 counter = inhibits Gal4-VP16 luciferase reporter, ROR gamma counter-screen. Drosophila S2 Gal4-VP16 UAS-luciferase, luminescence, 20 h. 3.5% of 310,000 active. Potency, µM (titrated, usually from 53.6 µM), for inactives: at the highest dose activity, negative = inhibition, usual class: inhibitors;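 also: Gal4-VP16 expression switched on by copper sulfate through the metallothionein promoter; % is scaled to controls: 0 for no effect and ±100 for the full control effect; nearly all actives have a fitted effect of over 50% in size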
KB-V1 cytotox = KB-V1 MDR subline cytotoxicity. KB-V1 MDR cells viability, CellTiter-Glo, 72 h. Potency, µM (highest dose often 46.1 µM), usual class: cytotoxic. 3.4% of 400,000 active; also: % is scaled to controls: 0 for no effect and ±100 for the full control effect; nearly all actives have a fitted effect of over 60% in size
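Potencies derive from concentration-effect curves fitted to normalized luminescence (CellTiter-Glo) of KB-V1 cells treated for 72 h at 37 degrees C in phenol-red-free DMEM containing 10% FBS.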
Starred values were filed as active, the others as inactive; [ ] = another dose, or the depositor's remark. Compounds with a hit are over-represented: about 10% of the library has one in this group of screens. Calls follow the shape of the dose curve; as a rule, active = well fitted curve in the direction sought with a large enough effect; inconclusive = small, poorly fitted or top-dose-only effect, or another doubt; inactive = no such curve, though single readings can be large; an effect the other way counts as inactive or inconclusive. Potency is read from the fitted curve at half-maximal effect.

Screening Cc1cccc(C(=O)Nc2nnc(-c3ccco3)o2)c1 returned SW480 rereplic 16%, MCF10A rereplic 19%, KB-3-1 cytotox inconclusive, RORg inh 0.5µM*, VP16 counter 0.63µM* and KB-V1 cytotox inconclusive.
`CC1CCc2nc(-c3cc4ccc(O)cc4oc3=O)sc2C1` (centres undefined) gave KB-3-1 cytotox inconclusive and KB-V1 cytotox inactive.
For Cc1cc(C(=O)NNC(=S)NC(=O)/C=C/c2ccccc2Cl)n[nH]1 the results were SW480 rereplic -14%, MCF10A rereplic inconclusive, KB-3-1 cytotox inactive, RORg inh inconclusive, VP16 counter 13µM* and KB-V1 cytotox inactive.
Screening COC(=O)c1ccc2c(=O)n(CCN3CCOCC3)c(SCC(=O)Nc3ccc(C)cc3)nc2c1 returned SW480 rereplic -2%, MCF10A rereplic -3%, KB-3-1 cytotox inactive, RORg inh inconclusive, VP16 counter -1% and KB-V1 cytotox inactive.
For c1ccc(C(NCCNC(c2ccccc2)c2ccccc2)c2ccccc2)cc1 the results were SW480 rereplic 20%, MCF10A rereplic inconclusive, KB-3-1 cytotox inconclusive, RORg inh 13µM*, VP16 counter inconclusive and KB-V1 cytotox inactive.
Cc1cc(NC(=O)NC2(C(F)(F)F)Oc3ccc(Cl)cc3O2)no1 (centres undefined) was read as SW480 rereplic 10%, MCF10A rereplic -1%, KB-3-1 cytotox inconclusive, RORg inh inconclusive, VP16 counter 2% and KB-V1 cytotox 18µM*.
Screening COc1cc(OC)c2c(c1)C(=O)OC2c1cc(OC)c(OC)cc1C (centres undefined) returned KB-3-1 cytotox inactive and KB-V1 cytotox inactive.
`COc1ccc(OC)c(-c2cc(C(=O)Nc3ccc(C)c(C)c3)no2)c1` gave KB-3-1 cytotox inactive and KB-V1 cytotox inactive.
CC(=O)N1CCC2(CCCN(c3ccc(-c4ccccc4)cc3)C2)CC1 was read as RORg inh inconclusive and VP16 counter -24%.
For COc1ccc(N(Cc2ccccc2)S(=O)(=O)c2cc(C(=O)O)ccc2Cl)cc1 the results were SW480 rereplic -3%, MCF10A rereplic 18µM*, KB-3-1 cytotox inactive, RORg inh -1%, VP16 counter -14% and KB-V1 cytotox inactive.
For CC(=O)OC1C(N2CCCCC2)c2c(ccc(/C=C/C(=O)N3CCCCC3)c2O)OC1(C)C (centres undefined) the results were SW480 rereplic 2%, MCF10A rereplic -9%, KB-3-1 cytotox inactive, RORg inh inconclusive, VP16 counter 1.3µM* and KB-V1 cytotox inactive.
Screening CC(=O)c1cccc(NC(=O)N2CCC(CN3CCCCC3)CC2)c1 returned KB-3-1 cytotox inactive and KB-V1 cytotox inactive.
`O=C(Nc1cc(Cl)ccc1N1CCOCC1)c1cccnc1` gave SW480 rereplic -3%, MCF10A rereplic -2%, KB-3-1 cytotox inactive, RORg inh -8%, VP16 counter 3% and KB-V1 cytotox inactive.
CC[C@H](C)[C@H](NC(=O)[C@H](Cc1ccc(O)cc1)NC(=O)[C@@H](NC(=O)[C@H](CCCN=C(N)N)NC(=O)[C@@H](N)CC(=O)O)C(C)C)C(=O)N[C@@H](Cc1cnc[nH]1)C(=O)N1CCC[C@H]1C(=O)O was read as RORg inh 1% and VP16 counter 4%.
FC(F)(F)c1ccccc1-n1c(CN2CCCCC2)n[nH]c1=S was read as SW480 rereplic -17%, MCF10A rereplic 7%, KB-3-1 cytotox inactive, RORg inh 11µM*, VP16 counter -26% and KB-V1 cytotox inactive.
Screening Cc1ccc(C(=O)NCCN(C)C)c(C)c1 returned SW480 rereplic -4%[9.22 µM], MCF10A rereplic 0%, KB-3-1 cytotox inactive, RORg inh -13%, VP16 counter 1% and KB-V1 cytotox inactive.
Screening CCOC(=O)c1c(C)n(C)c2ccc(OC)c(NC(=O)CCN3CCSCC3)c12 returned SW480 rereplic 2%, MCF10A rereplic 13%, KB-3-1 cytotox inactive, RORg inh 7%, VP16 counter -11% and KB-V1 cytotox 13µM*.
`Cc1ccccc1NC(=S)NC(=O)/C=C/c1ccco1` gave SW480 rereplic inconclusive, MCF10A rereplic 10%, KB-3-1 cytotox inactive, RORg inh inconclusive, VP16 counter 13µM* and KB-V1 cytotox inactive.
Screening Cc1cc(C)c(CSc2ncc(-c3ccc([N+](=O)[O-])cc3)[nH]2)c(C)c1 returned SW480 rereplic inconclusive, MCF10A rereplic 18µM*, KB-3-1 cytotox inconclusive, RORg inh 10µM*, VP16 counter 7.1µM* and KB-V1 cytotox 23µM*.
